According to PubChem BioAssay AID1159580 (chemical genetic matrix, 2015):
Where “and” joins values, the source holds several entries; their conditions need not be identical. Equal entries are not always repeated. Out of some 5,500 compounds screened, about 2,000 (36%) were called active. About 18% were inconclusive and are not listed. Cut-off read from the data, not from the text of the source: active = normalized growth mostly below about 0.91 (no sharp cut-off); inconclusive = no clear call, values can overlap the other calls; inactive = mostly above about 0.92. This is one part of the list.

Assay: chemical genetic growth profiling, strain panel (AID 1159580);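 note: tested at 20 µM; growth read once vehicle control cultures reached saturation at 30 °C; 1 = growth at the plate median or of vehicle wells; lower values mean less growth of the strain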
Details: S. cerevisiae deletion strains, growth OD

Measured: normalized growth

O=C(O)c1cc2cc(Cl)ccc2[nH]1
inactive: locus YAL013W, strain DEP1, stronger effect = lower value 1.01 | locus YAL021C, strain ccr4, stronger effect = lower value 0.995 | locus YAL026C, strain drs2, stronger effect = lower value 0.988 | locus YAL030W, strain snc1, stronger effect = lower value 0.989 | locus YBL061C, strain skt5, stronger effect = lower value 0.991 | locus YBR009C, strain hhf1, stronger effect = lower value 0.978 | locus YBR021W, strain FUR4, stronger effect = lower value 0.998 | locus YBR023C, strain chs3, stronger effect = lower value 0.986 | locus YBR171W, strain sec66, stronger effect = lower value 0.986 | locus YBR229C, strain ROT2, stronger effect = lower value 1.01 | locus YBR231C, strain swc5, stronger effect = lower value 0.987 | locus YBR279W, strain paf1, stronger effect = lower value 0.995 | locus YCL011C, strain gbp2, stronger effect = lower value 0.985 | locus YCL016C, strain dcc1, stronger effect = lower value 0.988 | locus YCL029C, strain bik1, stronger effect = lower value 0.983 | locus YCL061C, strain MRC1, stronger effect = lower value 0.984 | locus YCL069W, strain vba3, stronger effect = lower value 0.993 | locus YCR088W, strain abp1, stronger effect = lower value 0.975 | locus YDL005C, strain med2, stronger effect = lower value 0.987 | locus YDL035C, strain GPR1, stronger effect = lower value 1.02 | locus YDL040C, strain nat1, stronger effect = lower value 0.989 | locus YDL074C, strain BRE1, stronger effect = lower value 1.05 | locus YDL101C, strain DUN1, stronger effect = lower value 1.03 | locus YDL134C, strain PPH21, stronger effect = lower value 1.01 | locus YDL185W, strain tfp1, stronger effect = lower value 0.973 | locus YDL192W, strain arf1, stronger effect = lower value 0.989 | locus YDR001C, strain nth1, stronger effect = lower value 0.981 | locus YDR069C, strain doa4, stronger effect = lower value 0.983 | locus YDR101C, strain arx1, stronger effect = lower value 0.971 | locus YDR137W, strain rgp1, stronger effect = lower value 0.999 | locus YDR150W, strain NUM1, stronger effect = lower value 1.01 | locus YDR159W, strain sac3, stronger effect = lower value 0.977 | locus YDR162C, strain NBP2, stronger effect = lower value 1.05 | locus YDR195W, strain ref2 0.998 | locus YDR297W, strain sur2, stronger effect = lower value 0.997 | locus YDR318W, strain mcm21, stronger effect = lower value 0.984 | locus YDR334W, strain swr1, stronger effect = lower value 0.986 | locus YDR335W, strain msn5, stronger effect = lower value 0.988 | locus YDR388W, stronger effect = lower value 0.98 | locus YDR392W, strain spt3, stronger effect = lower value 0.953 | locus YDR502C, strain sam2, stronger effect = lower value 0.998 | locus YEL003W, strain gim4, stronger effect = lower value 1 | locus YEL037C, strain rad23, stronger effect = lower value 0.98 | locus YEL061C, strain CIN8 (second series), stronger effect = lower value 0.981 | locus YEL061C, strain CIN8, stronger effect = lower value 1 | locus YER015W, strain faa2, stronger effect = lower value 0.993 | locus YER016W, strain bim1, stronger effect = lower value 0.984 | locus YER110C, stronger effect = lower value 0.982 | locus YER111C, strain swi4, stronger effect = lower value 0.98 | locus YER155C, strain BEM2 (second series), stronger effect = lower value 0.972 | locus YER155C, strain BEM2, stronger effect = lower value 1.01 | locus YER167W, strain BCK2, stronger effect = lower value 1.01 | locus YFR010W, strain ubp6, stronger effect = lower value 0.986 | locus YGL078C, strain dbp3, stronger effect = lower value 0.979 | locus YGL086W, strain mad1, stronger effect = lower value 0.977 | locus YGL167C, strain pmr1, stronger effect = lower value 0.988 | locus YGL173C, strain kem1, stronger effect = lower value 0.984 | locus YGL227W, strain vid30, stronger effect = lower value 0.973 | locus YGL240W, strain doc1, stronger effect = lower value 0.984 | locus YGL248W, strain PDE1, stronger effect = lower value 1.01 | locus YGL253W, strain hxk2, stronger effect = lower value 0.994 | locus YGR078C, strain PAC10, stronger effect = lower value 1.03 | locus YGR135W, strain pre9, stronger effect = lower value 0.994 | locus YGR229C, strain SMI1, stronger effect = lower value 1.02 | locus YGR252W, strain gcn5, stronger effect = lower value 0.928 | locus YHR013C, strain ard1, stronger effect = lower value 0.973 | locus YHR027C, strain rpn1, stronger effect = lower value 0.988 | locus YHR030C, strain SLT2, stronger effect = lower value 0.997 and 0.95 | locus YHR079C, strain IRE1 (second series), stronger effect = lower value 0.984 | locus YHR079C, strain IRE1, stronger effect = lower value 0.932 | locus YHR094C, strain hxt1, stronger effect = lower value 0.984 | locus YHR129C, strain ARP1, stronger effect = lower value 1.01 | locus YHR142W, strain chs7, stronger effect = lower value 0.984 | locus YHR200W, strain rpn10, stronger effect = lower value 0.99 | locus YIL066C, strain RNR3, stronger effect = lower value 1.01 | locus YIL073C, strain SPO22, stronger effect = lower value 1.02 | locus YIL125W, strain kgd1, stronger effect = lower value 0.979 | locus YIR030C, strain dcg1, stronger effect = lower value 0.991 | locus YJL092W, strain hpr5, stronger effect = lower value 0.98 | locus YJL095W, strain BCK1 (second series), stronger effect = lower value 0.983 | locus YJL095W, strain BCK1, stronger effect = lower value 1.03 and 0.942 | locus YJL115W, strain asf1, stronger effect = lower value 0.992 | locus YJL129C, strain trk1, stronger effect = lower value 0.99 | locus YJL134W, strain LCB3, stronger effect = lower value 1.01 | locus YJL154C, strain vps35, stronger effect = lower value 0.985 | locus YJL164C, strain tpk1, stronger effect = lower value 0.99 | locus YJL166W, strain qcr8, stronger effect = lower value 0.995 | locus YJL168C, strain set2, stronger effect = lower value 0.986 | locus YJL187C, strain SWE1 (second series), stronger effect = lower value 1.02 | locus YJL187C, strain SWE1, stronger effect = lower value 0.992 | locus YJR043C, strain POL32, stronger effect = lower value 0.984 | locus YJR066W, strain TOR1, stronger effect = lower value 0.903
